This assay in a line: NCI Yeast Anticancer Drug Screen. Data for the CLN2oe strain (AID 163).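 Note: 0% = growth of vehicle-only control cultures.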 Particulars: S. cerevisiae CLN2oe strain, active compounds read high. On the procedure:
Growth inhibition of yeast strains with defined genetic alterations is measured as a screen for potential anti-cancer activity. Selected strains with alterations in DNA damage repair or cell cycle control were exposed to compounds and growth inhibition was measured relative to vehicle treated controls. The strain used in this assay is CLN2oe

This is part of a sample that, as a whole, favours compounds with a hit. Of some 79,000 tested, about 15% had one in any assay. Unmarked numbers belong to inactive results. Active and inactive are the calls of the source. Cut-off read from the data, not from the text of the source: active = growth inhibition above about 70%; inactive = the rest.

Consider `O=C(/C(=C/c1ccc(O)cc1)c1ccccc1)c1ccccc1`, for which the growth inhibition (at 1.2 µM) was 8%; the growth inhibition (at 3.7 µM) is 10%; the growth inhibition (at 11.0 µM) is 61%; the growth inhibition (at 33.0 µM) is 99% (active); the growth inhibition (at 100.0 µM) was 93% (active).

With `N#CSCC1COc2ccccc2O1` (stereo not given), the growth inhibition reads like this: (at 1.2 µM) -11%; (at 3.7 µM) -14%; (at 11.0 µM) -14%; (at 33.0 µM) 70% (active); (at 100.0 µM) 98% (active).

Regarding `Cc1ccc(S(=O)(=O)N/N=C/C(Br)=C(/Br)C(=O)O)cc1`, the growth inhibition runs as follows: (at 1.2 µM) 3%; (at 3.7 µM) 8%; (at 11.0 µM) 21%; (at 33.0 µM) 54%; (at 100.0 µM) 43%.

Regarding `O=S(=O)(NNc1ccccc1)c1ccccc1`, the growth inhibition is, setting by setting: (at 1.2 µM) 0%; (at 3.7 µM) -1%; (at 11.0 µM) 5%; (at 33.0 µM) 34%; (at 100.0 µM) 85% (active).

Regarding `O=C1C=C(Br)C(=O)c2ccccc21`, the growth inhibition was 5% (at 1.2 µM); 9% (at 3.7 µM); 47% (at 11.0 µM); 99% (active) (at 33.0 µM); 99% (active) (at 100.0 µM).

As for `Cc1cccc2c(NCCCN(C)C)c3c([N+](=O)[O-])ccc(C)c3nc12`, the growth inhibition by setting is: (at 1.2 µM) -2%; (at 3.7 µM) 9%; (at 11.0 µM) 41%; (at 33.0 µM) 88% (active); (at 100.0 µM) 96% (active).

Regarding `CN(C)N=Nc1ccc(N(C)C)cc1`, the growth inhibition (at 1.2 µM) was -2%; the growth inhibition (at 3.7 µM) is -5%; the growth inhibition (at 11.0 µM) is -2%; the growth inhibition (at 33.0 µM) was -2%; the growth inhibition (at 100.0 µM) was -1%.

As for `Cc1ccc(NC(=O)CCC(=O)C(C)C(=O)c2ccccc2)c(C)c1` (stereo not given), the growth inhibition by setting is: (at 1.2 µM) -1%; (at 3.7 µM) 1%; (at 11.0 µM) 5%; (at 33.0 µM) 1%; (at 100.0 µM) 0%.
